These results are taken from PubChem BioAssay (NCATS).

Where “and” joins values, the source holds several entries; their conditions need not be identical. Equal values may be shown once. Records with an inconclusive call do not appear. More than one record can exist for a structure, and the calls need not agree. Calls of active or inactive are those of the source. Unless noted, calls come from the whole dose curve; as a rule, active = well fitted curve in the direction sought with a large enough effect; inconclusive = small, poorly fitted or top-dose-only effect, or another doubt; inactive = no such curve, though single readings can be large; an effect the other way counts as inactive or inconclusive.

Test [1] addresses Cytochrome P450 3A4 (Homo sapiens) (UniProt P08684). Description: Cytochrome P450 family 3 subfamily A member 4 (CYP3A4) small molecule antagonists: luciferase qHTS assay (AID 1645841; active = well fitted curve in the direction sought with a large enough effect in the repeat runs; an effect the other way counts as inactive or inconclusive; note: nearly all actives have a fitted effect of over 45% in size; note: potency is the fitted concentration of half-maximal effect). A digest of the protocol:
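P450-Glo CYP3A4 enzyme with proluciferin substrate preincubated 10 min with compound at room temperature, then NADPH regeneration 1 h. Luciferin detection reagent added for 20 min; luminescence recorded. Ketoconazole positive control.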

The target of test [2] is N-terminal Xaa-Pro-Lys N-methyltransferase 1 (Homo sapiens) (UniProt Q9BV86). Description: Confirmatory qHTS for Inhibitors of N-terminal methyltransferase 1 (NTMT1): MTaseGlo Assay (AID 1645874).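 Note: luminescence from SAH made as NTMT1 methylates SPKRIA peptide using SAM; series mostly up to about 100 µM; nearly all actives have a fitted effect of over 65% in size.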 A digest of the protocol: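 MTase-Glo luminescence measured SAH formed by 125 nM NTMT1 from 100 uM SAM and 1 uM SPKRIA peptide over 30 min at room temperature, following 15 min compound preincubation. Percent inhibition against no-enzyme and DMSO controls gave 4-parameter Hill fits.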
Chain of N-terminal Xaa-Pro-Lys N-methyltransferase 1 (Homo sapiens) (Q9BV86 whole entry, looked up): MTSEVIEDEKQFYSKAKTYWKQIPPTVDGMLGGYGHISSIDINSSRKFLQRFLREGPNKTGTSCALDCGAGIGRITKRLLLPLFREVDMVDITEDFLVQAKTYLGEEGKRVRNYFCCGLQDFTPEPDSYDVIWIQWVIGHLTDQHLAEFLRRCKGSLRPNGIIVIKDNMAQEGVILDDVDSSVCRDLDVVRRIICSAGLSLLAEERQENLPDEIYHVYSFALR

In test [3] the target is Cytochrome P450 2D6 (Homo sapiens) (UniProt P10635). Description: Cytochrome P450 family 2 subfamily D member 6 (CYP2D6) small molecule antagonists: luciferase biochemical (cell-free) qHTS assay (AID 1645840; active = well fitted curve in the direction sought with a large enough effect in the repeat runs; an effect the other way counts as inactive or inconclusive; note: nearly all actives have a fitted effect of over 55% in size; note: potency is the fitted concentration of half-maximal effect). In a few lines:
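P450-Glo CYP2D6 system: proluciferin substrate converted by enzyme to luciferin, read by luminescence proportional to activity. Enzyme-substrate mix with compound 10 min at room temperature, then NADPH regeneration 1 h before detection reagent.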
For orientation: Quantitative high-throughput screening tests each substance at several concentrations.

For test [4], the target named is Cytochrome P450 2C9 (Homo sapiens) (UniProt P11712). Briefly: Cytochrome P450 family 2 subfamily C member 9 (CYP2C9) small molecule antagonists: luciferase biochemical (cell-free) qHTS assay (AID 1645842; active = well fitted curve in the direction sought with a large enough effect in the repeat runs; an effect the other way counts as inactive or inconclusive; note: nearly all actives have a fitted effect of over 55% in size; note: potency is the fitted concentration of half-maximal effect). In a few lines: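 P450-Glo CYP2C9 system: proluciferin substrate with enzyme in mix containing 0.4% BSA, 10 min at room temperature, then NADPH regeneration solution added and incubated 1 h at 37C. Detection reagent stopped reaction; luminescence read after 20 min as RLU.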
Chain of Cytochrome P450 2C9 (Homo sapiens) (P11712 whole entry, looked up): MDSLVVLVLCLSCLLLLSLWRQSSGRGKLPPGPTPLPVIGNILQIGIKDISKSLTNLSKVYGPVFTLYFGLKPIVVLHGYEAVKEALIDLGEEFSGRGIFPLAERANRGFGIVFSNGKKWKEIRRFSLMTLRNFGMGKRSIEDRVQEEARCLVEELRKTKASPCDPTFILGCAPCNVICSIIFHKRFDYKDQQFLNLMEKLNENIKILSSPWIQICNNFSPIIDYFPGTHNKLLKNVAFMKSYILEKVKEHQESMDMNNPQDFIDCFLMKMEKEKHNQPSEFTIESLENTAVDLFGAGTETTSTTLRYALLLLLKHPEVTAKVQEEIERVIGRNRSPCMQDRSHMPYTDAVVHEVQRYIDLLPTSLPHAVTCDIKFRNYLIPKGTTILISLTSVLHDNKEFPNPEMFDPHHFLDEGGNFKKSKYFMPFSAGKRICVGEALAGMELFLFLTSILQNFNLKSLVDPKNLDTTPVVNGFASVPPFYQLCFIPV

Test [5] can be described thus: Primary qHTS for inhibitors of nuclear receptor binding SET domain protein 2 (NSD2) in an isogenic RCH-ACV NSD2 p.E1099K mutant (9B) (AID 1645876). Note: nearly all actives have a fitted effect of over 70% in size. Note: potency is the fitted concentration of half-maximal effect.
Test [6] in a line: Primary qHTS for inhibitors of nuclear receptor binding SET domain protein 2 (NSD2) in an RCH-ACV wild type WT cells (2C) (AID 1645877). Note: nearly all actives have a fitted effect of over 70% in size. Note: potency is the fitted concentration of half-maximal effect.
Another test concerns the target Papain (Carica papaya) (UniProt P00784). Briefly: Primary qHTS assay for inhibitors of the protease papain (AID 1645873).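 Note: papain turnover of Z-FR-AMC read as the AMC fluorescence gain over 10 min; series mostly up to about 50 µM.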

Chain of Cytochrome P450 3A4 (Homo sapiens) (P08684 whole entry, looked up): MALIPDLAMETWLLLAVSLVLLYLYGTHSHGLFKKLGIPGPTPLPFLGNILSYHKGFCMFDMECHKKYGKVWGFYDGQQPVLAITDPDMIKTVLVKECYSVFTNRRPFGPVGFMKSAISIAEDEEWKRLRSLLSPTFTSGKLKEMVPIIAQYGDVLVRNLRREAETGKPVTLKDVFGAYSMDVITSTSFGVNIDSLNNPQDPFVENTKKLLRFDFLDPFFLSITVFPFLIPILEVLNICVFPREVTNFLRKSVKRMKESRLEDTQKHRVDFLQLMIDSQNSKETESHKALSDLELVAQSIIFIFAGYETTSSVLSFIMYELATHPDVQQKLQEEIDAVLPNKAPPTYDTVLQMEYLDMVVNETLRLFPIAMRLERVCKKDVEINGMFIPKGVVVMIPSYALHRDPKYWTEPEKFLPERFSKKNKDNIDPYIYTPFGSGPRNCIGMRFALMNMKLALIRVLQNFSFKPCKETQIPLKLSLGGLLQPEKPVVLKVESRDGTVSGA
Chain of Cytochrome P450 2D6 (Homo sapiens) (P10635 whole entry, looked up): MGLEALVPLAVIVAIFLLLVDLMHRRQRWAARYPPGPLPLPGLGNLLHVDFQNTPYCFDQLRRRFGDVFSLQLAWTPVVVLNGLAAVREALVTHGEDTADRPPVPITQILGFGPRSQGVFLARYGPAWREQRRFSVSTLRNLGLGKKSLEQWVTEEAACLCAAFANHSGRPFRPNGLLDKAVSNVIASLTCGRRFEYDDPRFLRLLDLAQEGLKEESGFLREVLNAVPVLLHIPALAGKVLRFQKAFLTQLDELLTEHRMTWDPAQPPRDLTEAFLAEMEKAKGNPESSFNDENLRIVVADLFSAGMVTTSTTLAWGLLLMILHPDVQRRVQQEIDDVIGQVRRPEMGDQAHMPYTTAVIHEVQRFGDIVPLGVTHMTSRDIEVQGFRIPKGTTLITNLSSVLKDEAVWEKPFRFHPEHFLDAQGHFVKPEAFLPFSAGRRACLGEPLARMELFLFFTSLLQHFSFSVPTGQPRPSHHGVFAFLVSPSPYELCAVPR
Chain of Papain (Carica papaya) (P00784 whole entry, looked up): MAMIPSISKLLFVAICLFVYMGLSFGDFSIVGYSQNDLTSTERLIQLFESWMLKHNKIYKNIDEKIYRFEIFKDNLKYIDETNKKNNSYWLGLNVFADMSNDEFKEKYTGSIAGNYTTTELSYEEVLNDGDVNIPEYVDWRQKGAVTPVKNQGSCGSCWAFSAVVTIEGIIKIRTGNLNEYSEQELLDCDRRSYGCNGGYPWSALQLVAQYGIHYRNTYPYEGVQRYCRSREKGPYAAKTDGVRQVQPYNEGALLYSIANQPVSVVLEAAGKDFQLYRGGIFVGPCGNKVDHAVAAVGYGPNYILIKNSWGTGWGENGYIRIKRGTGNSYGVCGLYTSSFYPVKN

As to `CC(c1cc2ccccc2s1)N(O)C(N)=O` (centres undefined), the Potency in test [1] is 13.8 µM (active).

Take `N=c1nc(N2CCCCC2)cc(N)n1O`: the Potency entry in test [1] is “inactive”.

For `Clc1ccc(Nc2nnc(Cc3ccncc3)c3ccccc23)cc1`, in test [2], the Potency result was “inactive”.

Turning to `CCN(CCCO)CCCOc1ccc2c(Nc3cc(CC(=O)Nc4cccc(F)c4)[nH]n3)ncnc2c1`, the Potency entry in test [1] was “inactive”.

As to `CC[C@@H](C)[C@H](NC(=O)[C@H](CC1CCCCC1)NC(=O)c1ccno1)C(=O)N1CCC2(CCc3ccccc32)CC1`, the Potency result in test [3], in test [4], in test [5] and in test [6] was “inactive” each time.

For `Cn1cnc2c(F)c(Nc3ccc(Br)cc3Cl)c(C(=O)NOCCO)cc21`, the Potency result in test [3], in test [5] and in test [6] was “inactive” in each case. Moreover, in test [4], the Potency is 8.71 µM (active).

Consider `COc1cccc2cc(-c3nc(C4CCC(C(=O)O)CC4)n4ncnc(N)c34)[nH]c12` (centres undefined), for which the Potency entry in test [3] and in test [4] was “inactive” in each case. Moreover, the Potency in test [5] is 5.9 µM (active) and 731 nM (active).

Consider `NNCCc1ccccc1`, for which the Potency in test [3] was 5.49 µM (active). For the same molecule, the Potency result (with Papain (Carica papaya); in test [5]) was “inactive” throughout.

`CCOc1ccn(-c2ccc(F)cc2)c(=O)c1C(=O)Nc1ccc(Oc2ccnc(N)c2Cl)c(F)c1`: the Potency result in test [3] and in test [4] was “inactive” each time. Besides, the Potency is 7.28 µM (active) and 11.8 µM (active) in test [5]; 8.17 µM (active) and 7.42 µM (active) in test [6].

In the case of `Cc1[nH]c(=O)c(C#N)cc1-c1ccc2nccn2c1`, the Potency entry in test [3], in test [4], in test [5] and in test [6] was “inactive” in each case.

As for `C/C(=C\C(=O)Nc1ccccc1C(=O)O)c1ccc2ccccc2c1`, the Potency entry in test [3] was “inactive”. Further, the Potency in test [5] is 20.9 µM (active).

Consider `Clc1cccc(Cl)c1NC1=NCCN1`, for which the Potency result (in test [4]; in the test with Papain (Carica papaya); in test [5]; in test [6]) was “inactive” in each case.

As for `COc1ccc(-c2oc3cc(OC)ccc3c2C(=O)c2ccc(C#N)cc2)cc1`, the Potency in test [4] is 7.56 µM (active).

With `CCc1ccc(CCOc2ccc(CC3SC(=O)NC3=O)cc2)nc1` (centres undefined), the Potency result in test [3] and in test [5] was “inactive” in each case.

As for `COc1ccc2nc(S(=O)Cc3ncc(C)c(OC)c3C)[nH]c2c1` (centres undefined), the Potency entry in test [3] and in test [5] was “inactive” each time.

For the molecule `CCC(C)n1ncn(-c2ccc(N3CCN(c4ccc(OC[C@H]5CO[C@](Cn6cncn6)(c6ccc(Cl)cc6Cl)O5)cc4)CC3)cc2)c1=O` (some centres undefined), the Potency entry in test [3] is “inactive”. For the same molecule, the Potency is 11 µM (active) in test [4] and 0.502 µM (active) in test [5].

In the case of `Cc1ccccc1C(OCCN(C)C)c1ccccc1` (centres undefined), the Potency result (in test [4]; in the test with Papain (Carica papaya); in test [5]; in test [6]) was “inactive” in each case.

For the molecule `Cn1cc(-c2ccc3nnc(C(F)(F)c4ccc5ncccc5c4)n3n2)cn1`, the Potency in test [4] was 3.01 µM (active).

Regarding `NC[C@H](O)c1ccc(O)c(O)c1`, the Potency entry in test [3], in test [5] and in test [6] was “inactive” in each case.

With `N#Cc1ccc(C(c2ccc(C#N)cc2)n2cncn2)cc1`, the Potency result in test [3], in test [5] and in test [6] was “inactive” throughout.

For the molecule `C[C@@H]1CN(Cc2ccc(F)cc2)[C@@H](C)CN1C(=O)c1cc2c(C(=O)C(=O)N(C)C)cn(C)c2cc1Cl`, the Potency in test [4] is 7.56 µM (active).

Consider `OCCn1cc(-c2cnc3nnn(Cc4ccc5ncccc5c4)c3n2)cn1`, for which the Potency entry in test [3], in test [2] and in test [5] was “inactive” throughout.

`COc1ccc(-c2c(-c3ccc(O)cc3O)n[nH]c2C)cc1`: the Potency is 4.47 µM (active) in test [3] and 3.55 µM (active) in test [4]. For the same molecule, in test [5], the Potency result is “inactive”.

For the molecule `CCN(CC)CCCC(C)Nc1nc(C)cc(Nc2ccc3nc(C)cc(N)c3c2)n1` (centres undefined), the Potency result in test [4] was “inactive”.

As to `Cc1oncc1C(=O)Nc1ccc(C(F)(F)F)cc1`, the Potency in test [4] is 13.8 µM (active); in test [5], 10.6 µM (active) and 16.6 µM (active); in test [6], 10.6 µM (active) and 14.8 µM (active). In addition, the Potency result with Papain (Carica papaya) was “inactive”.

Turning to `Cc1c(C)c2c(c(C)c1O)CCC(C)(COc1ccc(CC3SC(=O)NC3=O)cc1)O2` (centres undefined), the Potency in test [4] is 6.92 µM (active).

Consider `COc1ccc(CCN2CCN(CCCc3ccccc3)CC2)cc1OC`, for which the Potency in test [3] is 8.49 µM (active). Also, the Potency entry in test [4], in test [5] and in test [6] was “inactive” in each case.

Regarding `COc1cc(Oc2ccnc3cc(OC)c(OC)cc23)ccc1NC(=O)NC(C)c1nccs1` (centres undefined), in test [3], the Potency entry was “inactive”. The Potency in test [4] was 0.601 µM (active); in test [5], “inactive and 13.2 µM (active)”; in test [6], “inactive and 8.33 µM (active)”.

In the case of `CC(C)OC(=O)C1=CN(C(=O)c2ccc(F)c(F)c2)CC(C)(C)c2c1[nH]c1ccccc21`, the Potency entry in test [3], in test [5] and in test [6] was “inactive” each time.

With `Oc1ccc(C2CNCCc3c2cc(O)c(O)c3Cl)cc1` (centres undefined), the Potency result (in test [4]; in the test with Papain (Carica papaya); in test [5]) was “inactive” in each case.

`Cc1ccc(NC(=O)c2cccc(C(C)(C)C#N)c2)cc1Nc1ccc2ncn(C)c(=O)c2c1`: the Potency is 12 µM (active) in test [3], 8.49 µM (active) in test [4], 10.5 µM (active) in test [5] and 13.2 µM (active) in test [6].

Take `C1COC(NC(C2CC2)C2CC2)=N1`: the Potency result (in test [4]; in the test with Papain (Carica papaya); in test [5]) was “inactive” in each case.

For the molecule `Cc1cnc(NC(=O)C2=C(O)c3ccccc3S(=O)(=O)N2C)s1`, the Potency entry in test [3], in test [5] and in test [6] was “inactive” in each case. Also, the Potency in test [4] was 11 µM (active) and inactive.
